Among the data in PubChem BioAssay (Tox21) are Potency and max response values, retold here.

The nature of assay [1]: A CellTox Green Cytotoxicity Assay to monitor cytotoxicity in HEK293 cells - 40 hour (AID 1224871). Further: nearly all actives have a fitted effect of over 45% in size. Further: potency means the concentration at half of the fitted maximal effect. The procedure, abridged:
(§1)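 Cytotoxicity was tracked continuously in HEK293 cells by a DNA-binding dye excluded from viable cells. Compounds were transferred in DMSO 5 h after seeding; fluorescence was recorded at intervals up to 40 h.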

Assay [2] in a line: qHTS RealTime-Glo MT Cell Viability Assay in HepG2 cells - 8 hour (AID 1224873). Further: nearly all actives have a fitted effect of over 55% in size. In a few lines: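 HepG2 cells (600/well) mixed with RealTime-Glo MT reagent, settled 5 h at 37 C/5% CO2 before compound addition. Nonlytic NanoLuc luminescence from viable-cell prosubstrate reduction read repeatedly during 40 h treatment at 37 C.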
Assay [3] in a line: qHTS RealTime-Glo MT Cell Viability Assay in HEK293 cells - 40 hour (AID 1224874). Further: nearly all actives have a fitted effect of over 50% in size. As to conditions: RealTime-Glo luminescence; max response: stronger effect = lower value. In a few lines:
(§2)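 Nonlytic bioluminescent viability monitoring. HEK293 at 600 cells/well with reagent; 5 h settle; compound transfer by pintool; plates held at 37 C and read at set time points.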
A general note: qHTS replaces the single test concentration by a dilution series.

The nature of assay [4]: A CellTox Green Cytotoxicity Assay to monitor cytotoxicity in HEK293 cells - 24 hour (AID 1224875). Further: nearly all actives have a fitted effect of over 45% in size. Further: potency means the concentration at half of the fitted maximal effect. In a few lines: as §1
Assay [5] is described as follows: A CellTox Green Cytotoxicity Assay to monitor cytotoxicity in HepG2 cells - 16 hour (AID 1224876). Further: nearly all actives have a fitted effect of over 45% in size. Further: potency means the concentration at half of the fitted maximal effect. In a few lines:
(§3)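 Real-time, homogeneous cytotoxicity readout: dead-cell DNA staining by CellTox Green in HepG2 monolayers, fluorescence measured at timed intervals up to 40 h of continuous compound exposure.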

The nature of assay [6]: qHTS RealTime-Glo MT Cell Viability Assay in HepG2 cells - 32 hour (AID 1224877). Further: nearly all actives have a fitted effect of over 55% in size. The procedure, abridged:
(§4)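 HepG2 suspension premixed with RealTime-Glo reagents is plated at 600 cells per well and left 5 h at 37 C/5% CO2. Compounds in DMSO then go in, and bioluminescence reflecting viable cell number is recorded over 40 h.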

Assay [7] can be described thus: A CellTox Green Cytotoxicity Assay to monitor cytotoxicity in HepG2 cells - 24 hour (AID 1224878). Further: nearly all actives have a fitted effect of over 45% in size. Further: potency means the concentration at half of the fitted maximal effect. In a few lines:
as §3

A short description of assay [8]: A CellTox Green Cytotoxicity Assay to monitor cytotoxicity in HepG2 cells - 40 hour (AID 1224879). Further: nearly all actives have a fitted effect of over 40% in size. Further: potency means the concentration at half of the fitted maximal effect. In a few lines:
as §3

The nature of assay [9]: qHTS RealTime-Glo MT Cell Viability Assay in HEK293 cells - 0 hour (AID 1224880). The procedure, abridged:
as §2

Assay [10] is described as follows: A CellTox Green Cytotoxicity Assay to monitor cytotoxicity in HEK293 cells - 32 hour (AID 1224881). Further: nearly all actives have a fitted effect of over 40% in size. Further: potency means the concentration at half of the fitted maximal effect. In a few lines:
as §1

The nature of assay [11]: A CellTox Green Cytotoxicity Assay to monitor cytotoxicity in HepG2 cells - 0 hour (AID 1224882). Further: nearly all actives have a fitted effect of over 35% in size. Further: potency means the concentration at half of the fitted maximal effect. The procedure, abridged:
as §3

The nature of assay [12]: A CellTox Green Cytotoxicity Assay to monitor cytotoxicity in HepG2 cells - 32 hour (AID 1224883). Further: nearly all actives have a fitted effect of over 50% in size. Further: potency means the concentration at half of the fitted maximal effect. The procedure, abridged:
as §3

A short description of assay [13]: A CellTox Green Cytotoxicity Assay to monitor cytotoxicity in HEK293 cells - 8 hour (AID 1224884). Further: nearly all actives have a fitted effect of over 35% in size. Further: potency means the concentration at half of the fitted maximal effect. The procedure, abridged:
as §1

A short description of assay [14]: qHTS RealTime-Glo MT Cell Viability Assay in HepG2 cells - 16 hour (AID 1224885). Further: nearly all actives have a fitted effect of over 50% in size. In a few lines: as §4
The nature of assay [15]: qHTS RealTime-Glo MT Cell Viability Assay in HEK293 cells - 24 hour (AID 1224886). Further: top concentration of the series differs between compounds; nearly all actives have a fitted effect of over 50% in size. In a few lines: (§5)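 Reads taken at 0, 8, 16, 24, 32 and 40 h from the same wells. HEK293 cells (600/well) carried RealTime-Glo reagents from seeding, with compound added after a 5 h settle at 37 C.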
Assay [16] is described as follows: qHTS RealTime-Glo MT Cell Viability Assay in HEK293 cells - 8 hour (AID 1224887). The procedure, abridged: as §2
The nature of assay [17]: A CellTox Green Cytotoxicity Assay to monitor cytotoxicity in HEK293 cells - 16 hour (AID 1224888). Further: nearly all actives have a fitted effect of over 35% in size. Further: potency means the concentration at half of the fitted maximal effect. In a few lines: as §1
Assay [18] in a line: qHTS RealTime-Glo MT Cell Viability Assay in HepG2 cells - 0 hour (AID 1224889). Further: nearly all actives have a fitted effect of over 50% in size. Further: potency means the concentration at half of the fitted maximal effect. The procedure, abridged: as §4
Assay [19] is described as follows: qHTS RealTime-Glo MT Cell Viability Assay in HEK293 cells - 16 hour (AID 1224872). In a few lines: as §5
Assay [20] in a line: A CellTox Green Cytotoxicity Assay to monitor cytotoxicity in HepG2 cells - 8 hour (AID 1224890). Further: nearly all actives have a fitted effect of over 45% in size. Further: potency means the concentration at half of the fitted maximal effect. In a few lines: as §3

Where “and” joins values, the source holds several entries; their conditions need not be identical. Equal values may be shown once. Records with an inconclusive call do not appear. The source holds several records for some structures; these can differ, active in one and inactive in another. Calls of active or inactive are those of the source. The call rests on the fitted dose curve; in most records, active means well fitted curve in the direction sought with a large enough effect in the repeat runs; inconclusive means weak or mixed curves; inactive means no such curve, though single readings can be large; an effect the other way counts as inactive or inconclusive.
On the % scale 0 is the no-effect control and ±100 the full control effect.

Turning to `c1ccc2cc(Nc3ccc(Nc4ccc5ccccc5c4)cc3)ccc2c1`, the Potency entry in [1], in assay [2], in assay [4], in assay [5], in assay [6] and in assay [7] was “inactive” throughout. Besides, the Potency entry in assay [9], in assay [10], in [11], in assay [12], in [13] and in assay [14] was “inactive” in each case. In addition, the Potency result in assay [15], in assay [16], in assay [17] and in [18] was “inactive” in each case. Besides, the max response in [3] is 5.1% (inactive) and 1.69% (inactive). Moreover, the Potency entry in assay [8] is “inactive and 12.3 µM (active)”.
As to `c1ccncc1`, the Potency result in assay [1], in assay [19], in assay [2], in assay [4], in [5] and in assay [6] was “inactive” throughout. Besides, the Potency result in assay [7], in [8], in assay [10], in assay [11], in assay [12] and in [13] was “inactive” in each case. Further, the Potency entry in [14], in assay [15], in [16], in assay [17] and in assay [18] was “inactive” throughout. Further, the max response in [3] is 5.95% (inactive) and 4.64% (inactive).
For the compound `CC(=O)CC/C=C(\C)CCC=C(C)C`, the Potency result in assay [1], in assay [2], in assay [4], in assay [5], in [6] and in assay [7] was “inactive” throughout. For the same compound, the Potency entry in assay [8], in assay [9], in [10], in assay [11], in assay [12] and in [13] was “inactive” throughout. Further, the Potency entry in assay [14], in assay [15], in assay [16], in [17], in assay [18] and in assay [20] was “inactive” in each case. Moreover, the max response in assay [3] is 1.02% (inactive) and 0.97% (inactive).
In the case of `CCCCC/C=C/C=C/C=O`, the Potency in [1] is 54.5 µM (active); in assay [8], 54.9 µM (active); in [10], 54.5 µM (active); in assay [12], 54.5 µM (active) and 54.9 µM (active). Further, the Potency entry in assay [19], in [2], in assay [4], in assay [5], in assay [6] and in assay [7] was “inactive” throughout. Besides, the Potency entry in assay [9], in [11], in assay [13], in assay [14], in [16] and in [17] was “inactive” each time. Besides, the Potency result in assay [18] and in assay [20] was “inactive” in each case. The max response in assay [3] is -25% (inactive).
For the compound `CCCCOCCOCCOCCO`, the Potency entry in assay [1], in [19], in [2], in assay [4], in assay [5] and in assay [6] was “inactive” in each case. Besides, the Potency entry in [7], in assay [8], in assay [9], in assay [10], in [11] and in assay [12] was “inactive” in each case. Besides, the Potency result in assay [13], in assay [14], in [17], in assay [18] and in [20] was “inactive” each time. The max response in assay [3] is 3.72% (inactive) and 4.47% (inactive).
Consider `CC1=CC2C3CC(C=C3C)C2C1` (stereo not drawn), for which the Potency entry in [1] was “inactive and 38.9 µM (active)”; in assay [5], “inactive and 24.5 µM (active)”; in assay [7], “inactive and 27.5 µM (active)”; in [8] it was “inactive and 38.9 µM (active)”; in [10] it was “inactive and 38.9 µM (active)”; in [11], “inactive and 27.5 µM (active)”. Moreover, the Potency entry in assay [12] is “inactive and 24.5 µM (active)”; in [13], “inactive and 43.6 µM (active)”. For the same compound, the Potency result in assay [19], in [2], in assay [6], in assay [9], in [14] and in assay [15] was “inactive” each time. Besides, the Potency result in [16] and in assay [18] was “inactive” in each case. Besides, the max response in [3] is 6.31% (inactive) and 1.24% (inactive).
Consider `O=C1OC2(c3cc(Br)c(O)c(Br)c3Oc3c2cc(Br)c(O)c3Br)c2c(Cl)c(Cl)c(Cl)c(Cl)c21`, for which the Potency in assay [1] is 4.91 µM (active) and 29.7 µM (active); in assay [4], 3.9 µM (active) and 26.5 µM (active); in assay [5], 3.1 µM (active) and 14.9 µM (active); in assay [7], 3.1 µM (active) and 23.6 µM (active); in assay [8] it was 3.1 µM (active) and 14.9 µM (active); in assay [10], 4.91 µM (active) and 26.5 µM (active). The Potency is 39 µM (active) and 26.5 µM (active) in [11]; 3.1 µM (active) and 23.6 µM (active) in assay [12]; 3.9 µM (active) and 23.6 µM (active) in [13]; 2.76 µM (active) and 23.6 µM (active) in assay [17]; 55 µM (active) in assay [18]; 3.47 µM (active) and 16.7 µM (active) in assay [20]. Moreover, the Potency entry in [19], in [2], in assay [6], in assay [14] and in assay [16] was “inactive” each time. In addition, in assay [3], the max response was -3.53% (inactive).
Regarding `Nc1ccc(Cl)cc1Cl`, the Potency result in assay [1], in assay [2], in [4], in assay [5], in assay [6] and in assay [7] was “inactive” throughout. Besides, the Potency entry in [8], in assay [9], in assay [10], in assay [11], in assay [12] and in [13] was “inactive” throughout. The Potency result in assay [14], in [15], in [16], in [17], in assay [18] and in assay [20] was “inactive” in each case. For the same compound, the max response in [3] was 8.67% (inactive) and 2.84% (inactive).
In the case of `COC(=O)CCC(=O)OC`, the Potency result in assay [1], in assay [19], in assay [2], in [4], in [5] and in assay [6] was “inactive” throughout. Moreover, the Potency entry in assay [7], in assay [8], in [9], in [10], in [11] and in [12] was “inactive” each time. Besides, the Potency result in assay [13], in assay [14], in assay [17] and in [18] was “inactive” each time. Moreover, the max response in assay [3] was -3.79% (inactive) and 17.6% (inactive).
